Source: PubChem BioAssay (National Center for Advancing Translational Sciences (NCATS))
D3 ag – qHTS of D3 Dopamine Receptor Agonist: qHTS | 410,000 tested, 0.58% active | D3R DiscoveRx beta-arrestin cells, luminescence, 90 min | D(3) dopamine receptor (Homo sapiens), P35462 | max activation, %; in the data active = max activation above about 30%; also: 0% is about no effect
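Agonist-mode cell screen: cells plated at 1500/well and incubated overnight at 37 °C, then exposed to library compounds for 90 min at 37 °C. Detection reagent was added for 30–60 min at room temperature, and luminescence was read.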
D1 agonist – Allosteric Agonists of the Human D1 Dopamine Receptor: qHTS. activation, % at 2 µM. 360,000 tested, 1% active. AID 504660, 2011. D(1A) dopamine receptor (Homo sapiens), P21728. HEK293 T-REx D1 cells, calcium flux, agonist mode; in the data active = activation above about 30%; also: 0% is about no effect
Target sequence (P21728 whole entry, looked up): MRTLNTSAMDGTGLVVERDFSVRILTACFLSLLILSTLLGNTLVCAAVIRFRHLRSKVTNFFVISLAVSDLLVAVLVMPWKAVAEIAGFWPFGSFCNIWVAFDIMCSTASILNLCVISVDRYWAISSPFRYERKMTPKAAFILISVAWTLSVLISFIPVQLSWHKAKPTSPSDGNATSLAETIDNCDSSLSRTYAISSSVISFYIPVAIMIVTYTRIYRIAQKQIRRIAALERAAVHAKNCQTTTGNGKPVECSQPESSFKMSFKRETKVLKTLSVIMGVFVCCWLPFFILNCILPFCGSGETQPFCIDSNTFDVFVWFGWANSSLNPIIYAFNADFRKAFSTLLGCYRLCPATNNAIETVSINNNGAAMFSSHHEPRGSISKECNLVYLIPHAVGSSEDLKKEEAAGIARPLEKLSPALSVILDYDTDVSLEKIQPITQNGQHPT
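Tetracycline-induced HEK293 TREx D1 cells, force-coupled to calcium signalling, were dye-loaded with a no-wash calcium kit. Compound was pin-added after a 10 s baseline. Fluorescence was read kinetically at 1 cycle/s for 180 s, with calcium rises flagged as agonism.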
D1 antagonist – Antagonist of Human D 1 Dopamine Receptor: qHTS; HEK293 TREx D1 cells, calcium flux, dopamine EC80; active compounds read low; activity change, negative = inhibition, % at 10 µM; 360,000 tested, 3.2% active; in the data active = activity change below about -30%; also: % is scaled to controls: 0 for no effect and ±100 for the full control effect
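Kinetic fluorescence of a calcium dye serves as the read-out. D1-expressing Hek293 Trex cells, induced overnight at 30 C, are exposed to compound for 180 s before an EC80 dopamine addition, then read 180 s further.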
D1 PAM – Potentiators of Human D1 Dopamine Receptor: qHTS; AID 504651, 2011; 360,000 tested, 0.036% active; potentiation, % at 10 µM; D(1A) dopamine receptor (Homo sapiens), P21728; HEK293 TREx D1 cells, calcium flux, dopamine EC20 potentiation; in the data active = potentiation above about 30%; also: 0% is about no effect
DRD3 antagonist – qHTS of D3 Dopamine Receptor Antagonist: qHTS. D3R cells, DiscoveRx beta-arrestin luminescence, antagonist mode; active compounds read low. D(3) dopamine receptor (Homo sapiens), P35462. max response, negative = inhibition, %. 360,000 tested, 2.5% active; in the data active = max response below about -50%; inconclusive = no clear call, values can overlap the other calls; also: % is scaled to controls: 0 for no effect and ±100 for the full control effect
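Cells plated overnight at 1500 cells/well, then exposed to library compounds with dopamine controls for 90 minutes at 37 degrees C. DiscoveRx reagent added for 30–60 minutes at room temperature; luminescence read, quantitative HTS format.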
Active calls of the source: *; ? = inconclusive; . = no result shown. Shown are actives, neighbours in structure and some others; about 6.1% of the full set was active somewhere.

SMILES	D3 ag	D1 agonist	D1 antagonist	D1 PAM	DRD3 antagonist
CCOc1cc(C(=O)NCCN2C(=O)S/C(=C\c3cccnc3)C2=O)cc(OCC)c1OCC	-3	4	-49*	-5	-8
O=S1(=O)CCO[C@H]2Cc3ccccc3[C@H]2N1Cc1ccc(Cl)cc1	54*	4	6	6	-7
CCc1ccc(NC(=O)C(=O)NCC(c2cccnc2)N2CCN(c3ccc(F)cc3)CC2)cc1 (stereo unspecified)	5	15	-11	-2	.
N#Cc1c(C(F)(F)F)cc(-c2ccccc2)nc1SCc1nc(N)nc(N2CCOCC2)n1	1	70*	-17	-3	10
O=C(c1ccc(F)cc1)N1CCN(Cc2ccccc2)CC1	-17	4	-3	-4	?
Cc1cc(C)n(-c2ccc(C(=O)Nc3ccc(S(=O)(=O)NCc4ccco4)cc3)cc2)n1	5	9	-41*	-6	?
COc1ccc(CNc2nc(-c3ccco3)nn2C(=O)c2ccccc2C)cc1	0	4	-36*	-2	.
Cc1nnc(N2CCN(Cc3ccccc3)CC2)[nH]c1=O	-11	4	4	-1	-54*
COc1ccc(CNC(=O)C2CCN(S(=O)(=O)c3ccc4c(ccn4C)c3)CC2)cc1	7	4	-35*	-3	.
COc1ccc(C(=O)NCC(=O)NCC2COc3ccccc3O2)cc1 (stereo unspecified)	0	1	-3	-6	-52*
CCn1c(CN2CCCCC2)nc2cc(NC(=O)COc3ccc(C(C)(C)C)cc3)ccc21	-23	4	-12	-1	.
COc1cc(CN2CCC(CO)(Cc3cccc(C(F)(F)F)c3)CC2)ccc1F	-15	52*	-26	-6	0
Nc1nonc1C(=O)NCCNCc1ccccc1F	-4	-2	-3	-2	.
O=C(Nc1ccccc1O)c1cc2cc(Br)ccc2oc1=O	-1	2	-5	0	-25
O=[N+]([O-])c1ccc(NC(=S)N2CCc3ccccc3C2)cc1	-3	13	-33*	-10	3
Cc1ccc(CNC(=O)c2ccc(N3CCC4(CC3)CC(c3ccccc3)=NO4)c([N+](=O)[O-])c2)cc1	-5	0	-4	0	-61*
O=C(O)C(=O)Nc1cccc(-c2nn[nH]n2)c1	-27	.	.	.	.
COC(=O)c1nc2ccc(C)cn2c1F	0	0	-58*	-4	2
COC(=O)C1=CO[C@@H](C)[C@H]2CN3CCc4c([nH]c5ccccc45)[C@@H]3C[C@H]12	14	0	-52*	-7	18
O=C(C1=C[C@H](c2csc3ccccc23)C[C@H](OCc2ccc(CO)cc2)O1)N1CCN(Cc2ccccc2)CC1	0	6	-6	-3	?
Cc1ccccc1Nc1nc2ccccc2s1	18	37*	12	-8	10
c1ccc2cc(OCCOCCOc3ccc4ccccc4c3)ccc2c1	6	12	2	3	21
O=C(C[n+]1ccccc1)N/N=C/c1ccccc1F	5	5	16	2	1
COc1ccc(C(NC(=O)C2CCN(CCOc3ccc(Cl)cc3Cl)CC2)c2ccccc2C)cn1 (stereo unspecified)	-11	.	.	.	-77*
CCc1nc(SCC(=O)N2CCCCCC2)c2c(=O)n(C)c(=O)n(C)c2n1	-4	3	-34*	0	24
SMILES	D3 ag	D1 agonist	D1 antagonist	D1 PAM	DRD3 antagonist
CCOC(=O)C1CCCN(c2nc3ccccc3nc2C(C#N)C(=O)OCC)C1 (stereo unspecified)	-4	10	-26	-14	-53*
N#C/C(=C/c1ccc(N2CCOCC2)o1)C(=O)NC1CCCCC1	-8	113*	-5	-5	-15
O=C(c1ccoc1)N1CCC2(CC1)Oc1ccc(Cl)cc1C(=O)C21CC(c2ccccc2)=NO1 (stereo unspecified)	-3	4	-5	-2	-5
CCN(CC)CCNC(=O)c1c(C)[nH]c(/C=C2\C(=O)Nc3ccc(F)cc32)c1C	-16	.	.	.	.
CCN1CCN(CC2CC3C=CC2C3)CC1 (stereo unspecified)	-9	3	14	-2	-11
O=C(CN1CCN(S(=O)(=O)c2ccc(Cl)cc2)CC1)Nc1ccc(F)cc1F	3	4	-17	0	0
C=C(C)Cn1c(=O)c2c(nc3n2CCN3c2ccc(F)cc2)n(C)c1=O	10	-1	-16	3	.
O=C(/C=C/c1cccc(F)c1)NC1CCN(Cc2ccccc2)CC1	-9	10	-45*	.	?
Clc1ccccc1CSc1nc(NCCc2ccccc2)c2ccccc2n1	3	4	14	-1	.
Cn1c(C(=O)N2CCN(Cc3ccc4c(c3)OCO4)CC2)cc2sccc21	-32	0	-20	-3	-96*
Clc1ccccc1N1CCN(Cc2ccco2)CC1	-5	4	-11	-8	-56*
Cc1ccccc1-n1nc(C)c2cc(C(=O)NCc3cccnc3)sc21	-50	2	-13	-12	-60*
Cc1ccc(COc2ccc(Br)cc2/C=N/O)cc1	-5	3	-6	1	-94*
COc1ccc(NC(=O)CSc2nnnn2-c2ccc(F)cc2)cc1	-8	1	0	0	-22
Nc1ncnc2c1ncn2[C@@H]1O[C@H](CNC(=O)[C@@H]2CCN2)[C@@H](O)[C@H]1O	0	.	.	.	0
Cc1nc2nc(C)n(CCN3CCOCC3)c(=O)c2c(-c2cccc([N+](=O)[O-])c2)c1C(=O)CCCCCCCCCCN1CCC(c2ccccc2)(c2ccccc2)CC1	-6	.	.	.	-93*
CC(=O)c1ccc(NC(=O)CN2C(=O)COc3ccc(Cl)cc32)cc1	3	5	1	-3	20
O=S(=O)(Nc1nc2n(n1)C(c1ccc(F)cc1)C=C(c1ccccc1)N2)c1ccc(Cl)cc1 (stereo unspecified)	20	3	8	-3	.
Cc1ccc(S(=O)(=O)N(C)CCCC(=O)Nc2ccncc2)cc1	-2	22	-35*	.	1
Cc1ccc2c(=O)cc(C(=O)N(Cc3ccc(C(C)(C)C)cc3)C3CCS(=O)(=O)C3)oc2c1 (stereo unspecified)	-1	0	-75*	-3	.
